Tb PFK block: T. brucei PFK enzyme inhibition. O15648. T. brucei PFK, ADP-Glo luminescence. Potency, µM (highest dose often 57.5 µM), for inactives: at the highest dose activity, negative = inhibition, most hits filed as inhibitors. 330,000 tested, 0.17% active. AID 485367;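 note: potency is the fitted concentration of half-maximal effect; 0% = uninhibited 1x PFK enzyme wells and -100% = no-enzyme wells; nearly all actives have a fitted effect of over 60% in size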
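ADP-Glo luminescence quantified ADP after 45 min at room temperature, with 1.25 nM T. brucei PFK, 0.1 mM ATP and 0.5 mM fructose-6-phosphate in pH 8.0 TEA buffer. qHTS titrations up to 57 µM; curves classified by quality.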
PGK inhibitor: T. brucei PGK inhibition; P07378; PGK/GAPDH coupled, Kinase-Glo luminescence, 60 min; Potency, µM (series often up to 57.5 µM), for inactives: top-dose activity change, negative = inhibition, most hits filed as inhibitors; 380,000 tested, 0.043% active; AID 602233; note: potency is the fitted concentration of half-maximal effect; nearly all actives have a fitted effect of over 60% in size
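Luminescent ATP detection (Kinase-Glo Plus) follows a 60-minute room-temperature incubation, with wells lacking PGK as controls. Buffer: 100 mM TEA (pH 7.6), 5 mM MgCl2, 0.01% Tween-20. Coupling enzyme GAPDH (100 nM final) supplies unstable 1,3-BPG in-well.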
PI5P4K alpha inh: PI5P4K alpha (human) kinase inhibition; max response, %; PI5P4Kalpha enzyme, ADP-Glo luminescence, 60 min; active compounds read low; 330,000 tested, 1.2% active; P48426; AID 652105; active = max response of -50% or lower; inconclusive = between -30% and -50%; inactive = -30% or higher; note: value at the top dose of about 77 µM
Target sequence (P48426 whole entry, looked up): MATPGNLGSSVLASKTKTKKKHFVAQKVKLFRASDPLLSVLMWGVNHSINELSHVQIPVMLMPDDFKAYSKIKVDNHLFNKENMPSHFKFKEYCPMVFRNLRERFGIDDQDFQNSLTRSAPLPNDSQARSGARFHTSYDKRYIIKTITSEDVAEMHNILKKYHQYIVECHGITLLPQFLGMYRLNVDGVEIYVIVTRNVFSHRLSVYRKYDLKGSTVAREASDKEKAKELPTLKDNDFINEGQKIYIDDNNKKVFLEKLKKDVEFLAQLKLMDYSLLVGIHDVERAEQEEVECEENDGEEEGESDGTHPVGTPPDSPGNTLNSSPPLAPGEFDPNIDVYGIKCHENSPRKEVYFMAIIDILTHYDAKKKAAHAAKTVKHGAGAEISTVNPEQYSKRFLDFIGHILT
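Controls without substrate or without enzyme flank wells where PI5P4Kalpha converts substrate using 5 microM ATP (final). Incubation lasts 60 minutes at room temperature; ADP formed is read by ADP-Glo luminescence.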
PI4K2A inh: inhibitors of human PI4K2A. Q9BTU6. purified PI4K2A, ADP-Glo luminescence, 1 h; active compounds read low. activity change, negative = inhibition, % at 76.9 µM. 420,000 tested, 0.13% active. AID 1346378; in the data active = activity change below about -50%; inconclusive = mostly about -30% to -49%;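 note: -100% = wells without enzyme as full effect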
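In this quantitative HTS, ADP production by PI4K2A was quantified luminescently after 1 h at ambient temperature; 100 microM adenosine served as plate-quality control.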
Pin1 inhibitor: blocks the human prolyl isomerase Pin1 | Q13526 | Pin1 FP peptide displacement, HiFluor488, 10 min | Potency, µM (titrated, usually from 115 µM), without a hit: top-dose activity, negative = inhibition, actives largely listed as inhibitors | 390,000 tested, 0.009% active; active = well fitted inhibition curve with a large enough effect in the polarisation, with a control signal flat, not every such curve was filed as active; inconclusive = small, poorly fitted or top-dose-only effect, or effect the other way, or a change in a side signal; inactive = no such curve, though single readings can be large or run the other way; the % refers to the polarisation; note: potency is the fitted concentration of half-maximal effect
Target sequence (Q13526 whole entry, looked up): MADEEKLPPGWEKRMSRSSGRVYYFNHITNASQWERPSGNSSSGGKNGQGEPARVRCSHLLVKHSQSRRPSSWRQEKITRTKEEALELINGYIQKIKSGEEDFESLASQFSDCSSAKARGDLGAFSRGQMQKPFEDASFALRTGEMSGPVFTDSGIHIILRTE
ADP-Glo interf: interferes with ADP-Glo detection without enzyme present; Potency, µM (highest dose often 76.9 µM), for the others: at the highest dose activity change, negative = inhibition, actives largely listed as inhibitors; 1,100 tested, under 10 active; shares compounds with PI5P4K alpha inh; ADP-Glo detection counter-screen, luciferase luminescence, no enzyme
Active calls of the source: *; i = inactive; ? = inconclusive; nt = no result given; ! = repeats disagree. This is one part of a sample in which hits are shown more often than they occur. Unless noted, calls come from the whole dose curve; as a rule, active = well fitted curve in the direction sought with a large enough effect; inconclusive = small, poorly fitted or top-dose-only effect, or another doubt; inactive = no such curve, though single readings can be large; an effect the other way counts as inactive or inconclusive. Unless noted, % is set by controls: 0 for no effect and ±100 for the full control effect.

SMILES	Tb PFK block	PGK inhibitor	PI5P4K alpha inh	PI4K2A inh	Pin1 inhibitor	ADP-Glo interf
Cn1c(SCC(=O)Nc2ccc3nc(SCC(=O)N4CCCC4)sc3c2)nnc1-c1ccccc1	-18.2%	-25.7%	-63.9*	-8.6	?	-6.9%
Cc1c(N2C(=O)c3ccc(Br)cc3C2=O)c(=O)n(-c2ccccc2)n1C	1.3%	3.3%	0.2	-0.7	2.0%	nt
O=C(c1ccc(OCCN2CCCCC2)cc1)c1c(-c2ccc(O)cc2)sc2cc(O)ccc12	-2.4%	-5.3%	-50.8*!	4.9	?	-4.9%
CCc1cc2cc(OC)c(OC)cc2c(Cc2ccccc2)n1	nt	nt	nt	-3.6	nt	nt
Cc1c(CC(=O)O)c(=O)oc2c(C)c3occ(-c4ccc(Br)cc4)c3cc12	-1.4%	?	-50.7*	4.5	?	-7.3%
COC(=O)[C@]12C[C@H](CC(=O)NCc3cccc(C(F)(F)F)c3)C(=O)N(Cc3ccc4c(c3)OCO4)C1=C[C@H](C(C)C)O[C@@H]2C1CC1	nt	nt	nt	-1.4	nt	nt
CC(=O)OCCCNc1cc(SCc2ccco2)c2nonc2c1[N+](=O)[O-]	?	-7.8%	-50.7*	?	nt	nt
C[C@H](CO)N1C[C@H](C)[C@@H](CN(C)S(=O)(=O)c2ccc3c(c2)OCCCO3)OCc2cnnn2CCCC1=O	nt	i	-61.3*	3.0	nt	-2.9%
CN(c1cccc(NC(=O)c2ccc(N(C)S(=O)(=O)c3ccccc3)cc2)c1)S(C)(=O)=O	2.1%	-9.3%	-55.5*	-3.5	1.5%	-4.4%
CCCCCNC(=O)C(c1cc2ccccc2o1)n1c(=O)c(-c2ccco2)nc2ccccc21 (stereo not drawn)	nt	nt	-108.3*	-6.5	nt	-6.8%
COC(=O)/C=C1\SC(=Nc2ccc(Cl)c(Cl)c2)NC1=O	0.5%	-7.7%	8.9	1.6	-5.8%	nt
O=C(Nc1ccccc1)OCCN1C(=O)CCC12CCC(c1ccccc1)CC2 (stereo not drawn)	nt	nt	nt	1.1	nt	nt
CC(C)=CCc1c(O)c(CC=C(C)C)c2c(c1O)C(=O)CC(c1ccc(O)cc1)O2 (stereo not drawn)	-5.9%	i	-29.5	-2.0	11.7%	nt
CCCCN1C[C@@H](COCc2ccccc2)Oc2cccc(F)c2S1(=O)=O	nt	nt	nt	0.1	nt	nt
O=C(CCn1nnc2ccccc21)Nc1nnc(Cc2ccccc2)s1	-7.4%	-7.9%	-52.6*	-4.2	?	0.6%
CC(=O)c1ccc(-c2csc3ncnc(Sc4nnnn4C)c23)cc1	nt	nt	nt	nt	-0.3%	nt
CCO[C@@H]1O[C@H](C(COCc2ccccc2)OCc2ccccc2)[C@H](OCc2ccccc2)[C@H]1O (stereo partly drawn)	nt	nt	nt	-0.5	nt	nt
CC1(C)Cc2cccc(OCC(=O)NCCOc3ccccc3)c2O1	-4.0%	21.6%	-50.7*	-1.5	-6.2%	-7.9%
Cc1ccc(NS(=O)(=O)c2ccc3ccccc3c2)cc1C	nt	nt	nt	nt	4.8%	nt
O=C(OC12CCCN(C1)/C(=C/c1ccc(Cl)cc1)C2)c1ccno1 (stereo not drawn)	nt	nt	nt	-0.9	nt	nt
Cc1ccc(S(=O)c2ccc(NC(=O)C3CC3)cc2C#N)cc1 (stereo not drawn)	0.9%	-7.4%	-63.1*	-4.1	-10.3%	-6.2%
N=c1c2c(ncn1-c1ccccc1)Oc1ccc3ccccc3c1C2c1ccc2c(c1)OCCO2 (stereo not drawn)	nt	nt	nt	nt	113.8%	nt
Oc1cccc(-c2ccc3nccn3c2)c1	nt	nt	-15.7	-12.4	nt	nt
O=C(Nc1ccc2c(c1)Cc1ccccc1-2)NC1CCCCN(Cc2cccc(Cl)c2)C1=O (stereo not drawn)	nt	nt	nt	3.2	nt	nt
CNC(=O)c1c(I)c(NC(C)=O)c(I)c(C(=O)O)c1I	nt	nt	nt	4.2	nt	nt
O=C(NCC(O)CO)c1c(I)c(C(=O)NCC(O)CO)c(I)c(N(CCO)C(=O)CO)c1I (stereo not drawn)	nt	nt	nt	-5.3	nt	nt
CCCCNC(=O)c1ccc2nc(-c3ccco3)c(-c3ccco3)nc2c1	-15.5%	-8.0%	-72.8*	?	nt	-10.1%
COc1ccc(C2=NCCn3nc4cc(OC)ccc4c32)cc1	-0.8%	-0.3%	-82.4*	6.4	3.4%	3.9%

High-throughput results from PubChem.
